Source: PubChem BioAssay
Shown is part of a subset that was picked to be rich in hits.
HT1080 IDH1KD tx: HT-1080 IDH1 knockdown cell toxicity (counter line) | AID 686971 | 2% of 360,000 active | HT-1080 IDH1 knockdown viability, ATP luminescence, 48 h | Potency, µM (doses to about 46.1 µM), for inactives: at the top dose activity, negative = toxicity, actives largely listed as cytotoxic;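 also: potency is read from the fitted curve at half-maximal effect; 0% = DMSO wells and -100% = cell-free medium wells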
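In this qHTS, HT-1080 cells depleted of IDH1 are exposed for 48 h at 37 °C to compound titrations. Toxicity is scored from CellTiter-Glo luminescence, with DMSO as full viability and medium alone as none.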
IL1B secr inh: blocks inflammasome-driven IL-1 beta release; THP-1 LPS/ATP IL-1B secretion, AlphaLISA, 16 h; hits give low values; activity change, % at 57.5 µM; 4.7% of 360,000 active; in the data active = activity change below about -50%; inconclusive = mostly about -30% to -49%
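Secreted IL-1B measured by AlphaLISA bead assay after 16 h compound exposure of THP-1 cells; compounds (final up to 57.5 uM) added 1 h before LPS (250 ng/mL) and ATP (1.25 mM) stimulation; lower signal means less secretion.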
TDP1 cell CPT: growth inhibition of DT40 Tdp1-/-;hTDP1 cells with camptothecin (screen for TDP1 inhibitors); chicken DT40 Tdp1-/-;hTDP1 cells + 20 nM CPT, ATP luminescence, 48 h; Potency, µM (titrated, usually from 46.2 µM), for the others: at the top dose activity change, negative = growth inhibition, most hits filed as inhibitors; 12% of 420,000 active; AID 686979; also: potency is read from the fitted curve at half-maximal effect; nearly all actives have a fitted effect of over 55% in size
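Chicken DT40 Tdp1-/- cells stably complemented with human TDP1 were seeded at 400 cells/well in medium containing 20 nM camptothecin, exposed to pin-transferred compounds, and grown at 37 °C for at least 48 hr. Viability was read as ATP luminescence.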
HT1080NT lethal: kills 2HG-producing HT-1080-NT fibrosarcoma cells; HT-1080-NT fibrosarcoma viability, CellTiter-Glo ATP luminescence, 48 h; Potency, µM (highest dose often 46.1 µM), for the others: top-dose activity, negative = less viability, usual class: cytotoxic; AID 686970; 1.6% of 360,000 active;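 also: NT is the 2HG producing partner of a matched IDH1 knockdown line; potency is read from the fitted curve at half-maximal effect; 0% = DMSO-treated cells and -100% = media-only wells without cells; nearly all actives have a fitted effect of over 55% in size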
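A 48-hour cytotoxicity screen used HT-1080-NT cells plated 2 hours before compound delivery. ATP-based CellTiter-Glo luminescence measured viability, normalized to DMSO and no-cell controls.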
DT40 TDP1 no CPT: qHTS for Inhibitors of human tyrosyl-DNA phosphodiesterase 1 (TDP1): qHTS in cells in absence of CPT | DT40 Tdp1-/- hTDP1 cells, no CPT, ATP luminescence, 48 h | Potency, µM (doses to about 46.2 µM), for inactives: at the highest dose activity change, negative = growth inhibition, usual class: inhibitors | 15% of 420,000 active | AID 686978, 2013; also: potency is read from the fitted curve at half-maximal effect; nearly all actives have a fitted effect of over 55% in size
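Growth of hTDP1-complemented DT40 Tdp1-knockout cells is measured by ATP luminescence after at least 48 hr compound exposure at 37 °C, with DMSO substituting for the 20 nM CPT used in the parallel screen.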
12-LOX inh: ALOX12 (human) lipoxygenase inhibition. P18054. purified 12hLO, xylenol orange hydroperoxide absorbance. Potency, µM (highest dose often 108 µM), for the others: at the highest dose activity change, negative = inhibition, usual class: inhibitors. 1.1% of 580,000 active. AID 1671190; also: potency is read from the fitted curve at half-maximal effect
Target sequence (P18054 whole entry, looked up): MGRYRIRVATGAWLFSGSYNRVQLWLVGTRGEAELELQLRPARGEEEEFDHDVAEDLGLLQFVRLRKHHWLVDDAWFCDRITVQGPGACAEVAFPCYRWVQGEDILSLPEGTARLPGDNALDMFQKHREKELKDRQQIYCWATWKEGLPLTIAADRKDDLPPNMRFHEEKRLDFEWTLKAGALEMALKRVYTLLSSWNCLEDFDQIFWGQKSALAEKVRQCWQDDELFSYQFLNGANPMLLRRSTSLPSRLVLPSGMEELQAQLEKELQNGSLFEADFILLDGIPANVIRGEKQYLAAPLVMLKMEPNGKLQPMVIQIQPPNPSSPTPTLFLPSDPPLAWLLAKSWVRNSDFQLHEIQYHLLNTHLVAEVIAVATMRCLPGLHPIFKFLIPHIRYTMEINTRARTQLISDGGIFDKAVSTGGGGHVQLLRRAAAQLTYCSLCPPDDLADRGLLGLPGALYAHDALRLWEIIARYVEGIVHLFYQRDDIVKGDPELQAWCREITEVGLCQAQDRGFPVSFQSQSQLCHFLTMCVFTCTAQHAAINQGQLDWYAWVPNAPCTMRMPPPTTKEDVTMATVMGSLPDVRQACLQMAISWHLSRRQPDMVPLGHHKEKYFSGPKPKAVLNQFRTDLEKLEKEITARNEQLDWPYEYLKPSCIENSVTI
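Hydroperoxide product was detected by ferrous iron/xylenol orange as the 573 to 405 nm absorbance ratio. Arachidonic acid at 40 uM (final) was turned over for 30 min at room temperature by 150 nM human 12hLO, pH 7.0 Hepes buffer, after 15 min compound preincubation.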
The depositor's hits bear a star; ? = inconclusive; nt = no result shown; [ ] = another dose, or the depositor's remark. Unless noted, calls follow the shape of the dose curve; as a rule, active = well fitted curve in the direction sought with a large enough effect; inconclusive = small, poorly fitted or top-dose-only effect, or another doubt; inactive = no such curve, though single readings can be large; an effect the other way counts as inactive or inconclusive. Unless noted, % is scaled to controls: 0 for no effect and ±100 for the full control effect.

SMILES	HT1080 IDH1KD tx	IL1B secr inh	TDP1 cell CPT	HT1080NT lethal	DT40 TDP1 no CPT	12-LOX inh
COC(=O)[C@@]12C[C@@H](CC(=O)N3CCCC3)C(=O)N(Cc3cccc4ccccc34)C1=CCC(C)(C)C2	-27.4%	-22.3	?	?	?	8.0%
COC(=O)c1ccc(Oc2coc3cc(OC(=O)c4cccs4)ccc3c2=O)cc1	nt	nt	nt	nt	nt	-3.6%
Cc1ccc(C(=O)CSc2nnc(CNc3ccc(C)cc3C)n2Cc2ccco2)cc1	?	-2.7	20.6µM*	?	?	0.0%
O=C(NCCc1ccccc1)c1ccc(Cn2c(SCc3ccccc3)nc3cccnc32)cc1	nt	nt	?	nt	?	-11.0%
COc1ccc(Cl)cc1C(=O)N1C[C@@H](F)C[C@H]1C(=O)N1CCCCC1	nt	nt	nt	nt	nt	74.4%
CN(C)NC(=S)Nc1ccc([N+](=O)[O-])cc1	nt	nt	nt	nt	nt	-6.9%
Clc1ccc(Nc2ncnc3ccc(Br)cc23)cc1	?	-9.0	10.3µM*	?	14.6µM*	?
C[C@@H]1OC(C2CCCCC2)N(C)[C@H]2C[C@H]3c4[nH]c5ccccc5c4CCN3C[C@@H]12 (stereo partly drawn)	-12.4%	-10.9	20.6µM*	-8.1%	?	106.1%
COc1ccc(C(=O)Nc2ccccc2N2CCCCC2)cc1[N+](=O)[O-]	-7.6%	74.6	?	-2.5%	?	-1.9%
CCN1C(=O)c2ccccc2Sc2ccc(NC(=O)c3ccc(Cl)cc3)cc21	nt	nt	-0.3%	nt	-8.8%	-3.7%
CN1CCN(CCCc2ccccc2)CC1	nt	nt	nt	nt	nt	-17.7%
Cc1ccc(CNC(=O)c2ccc3c(=O)n4c(-c5ccc(C)cc5)csc4nc3c2)cc1	2.0%	18.4	7.31µM*	0.7%	9.2µM*	-19.6%
COc1ccc(C(=O)N2CCC3(CC2)CCN(c2cccc(-c4ccccc4)c2)CC3)cc1	nt	nt	0.116µM*	nt	0.231µM*	-12.9%[57.4 µM]
CCOc1ccc(C2c3[nH]c4ccccc4c3CCN2C(=O)CCC2CCCC2)cc1 (stereo not drawn)	nt	nt	20.6µM*	nt	18.4µM*	0.0%
COc1ccc(OC)c(NC(=O)c2cccc(NC(=O)c3ccccc3)c2)c1	-2.7%	-56.8*	?	2.1%	?	-2.7%
COC(=O)c1cc2sccc2n1CC(=O)Nc1cc(Cl)ccc1OC	nt	nt	11.6µM*	nt	10.3µM*	-22.8%
Cc1ccc(C(=O)NC(=S)Nc2ccccc2N2CCCC2)cc1[N+](=O)[O-]	-25.4%	-18.6	16.4µM*	-18.2%	18.4µM*	?
N#Cc1nc(-c2ccccc2Cl)oc1N1CCOCC1	-20.3%	-23.1	?	?	?	-4.5%
Cc1cccc(N2CCN(C(=O)CS(=O)(=O)c3cccc4nsnc34)CC2)c1C	nt	nt	16.4µM*	nt	?	-6.8%
CCCN(CCC)C(=O)/C=C/c1cccc([N+](=O)[O-])c1	-0.3%	0.0	?	-1.5%	?	0.0%
O=S(=O)(Nc1cccc2c1CCCC2)c1cc(F)ccc1F	nt	nt	nt	nt	nt	-0.7%
Clc1ccc(-c2cnc3cccnn23)cc1	-12.4%	10.4	?	-15.1%	?	?
Cc1ccccc1-c1cc(C(=O)NCc2ccc3c(c2)OCO3)nn1CC1CC(c2cccc([N+](=O)[O-])c2)=NO1 (stereo not drawn)	-6.0%	-13.0	-7.0%	8.0%	?	-17.8%
COc1cc2c(cc1OC)CN(CCC(C)c1ccc(Cl)cc1)CC2 (stereo not drawn)	14.6µM*	-21.3	14.6µM*	-38.4%	16.4µM*	?
COc1ccccc1N1CCN(C(=O)CSc2nnc3n2C(C)(C)Cc2ccccc2-3)CC1	-4.1%	-28.1	13µM*	?	14.6µM*	-2.6%
CC1CCN(c2nc3ccccc3nc2C(C#N)C(=O)OC2CCCCC2)CC1 (stereo not drawn)	0.6%	-3.5	16.4µM*	7.5%	?	nt
COCCNCCCOc1ccc(C(C)(C)c2ccccc2)cc1	3.7%	-23.3	?	-1.4%	?	?
CCOc1ccc(Nc2ncnc3ccc([N+](=O)[O-])cc23)cc1	-25.0%	-5.8	?	-21.8%	6.51µM*	-1.3%
